Consider 31 compounds from PubChem BioAssay AID2147 (National Center for Advancing Translational Sciences (NCATS), 2009).

“And” between values parts separate entries of the source, which are not always exact repeats. Identical values can stand only once. The whole screen tested about 230,000 compounds, of which about 3,600 (1.6%) were called active. Not shown: some 15% with an inconclusive outcome. This is one part of a sample in which actives are shown more often than they occur. Calls follow the shape of the dose curve; as a rule, active = well fitted inhibition curve with a large enough effect (not every such curve was filed as active); inconclusive = small, poorly fitted or top-dose-only effect, or another doubt; inactive = no such curve, though single readings can be large or run the other way.
Also: nearly all actives have a fitted effect of over 50% in size.
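For activity change, negative = inhibition in this document: 0% = wells with enzyme and -100% = buffer wells without enzyme.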
Potency is read from the fitted curve at half-maximal effect.

In the assay the target is Lysine-specific demethylase 4E (Homo sapiens) (UniProt B2RXH2). Nature of the assay: qHTS Assay for Inhibitors of Human Jumonji Domain Containing 2E (JMJD2E). As to conditions: JMJD2E catalytic domain, FDH-coupled NADH fluorescence (FDH is formaldehyde dehydrogenase); series mostly up to 57.1 µM; activity change, negative = inhibition: at the top concentration. (In general: qHTS replaces the single test concentration by a dilution series.)
Chain of Lysine-specific demethylase 4E (Homo sapiens) (B2RXH2 1-337 limits assumed): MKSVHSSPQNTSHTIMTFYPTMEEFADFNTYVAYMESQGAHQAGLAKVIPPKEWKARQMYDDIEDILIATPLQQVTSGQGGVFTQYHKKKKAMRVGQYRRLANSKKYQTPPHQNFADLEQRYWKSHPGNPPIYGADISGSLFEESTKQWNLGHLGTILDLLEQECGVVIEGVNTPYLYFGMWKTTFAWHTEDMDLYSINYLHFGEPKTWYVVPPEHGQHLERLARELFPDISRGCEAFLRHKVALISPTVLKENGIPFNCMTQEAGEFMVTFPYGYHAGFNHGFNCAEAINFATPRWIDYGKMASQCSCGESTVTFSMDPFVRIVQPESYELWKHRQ
For the compound `Oc1c(C=Nc2cccc3nsnc23)ccc2ccccc12`, the “activity change, negative = inhibition” value is -9.64% (inactive). On the same count and under the same terms, in the case of `NC(=O)c1ccc(N2CCOCC2)nc1` it was 1.96% (inactive); in that of `COc1cccc(/C=N/Nc2cc(C)nc(-c3ccccc3O)n2)c1O`, -19.7% (inactive).

Turning to `COc1ccc(N2C(=O)CC(Sc3n[nH]c(-c4ccc(C)cc4)n3)C2=O)cc1` (stereo unspecified), the “activity change, negative = inhibition” value is -11.9% (inactive). Regarding `O=C(CSc1nc2ccccc2o1)N/N=C/c1ccccc1C(=O)O`, the “activity change, negative = inhibition” value was 4.12% (inactive). Still for that read-out and setting: the result for `CCOC(=O)N1CCN(c2c(NCCN3CCN(c4ccccc4F)CC3)c(=O)c2=O)CC1` reads 2.57% (inactive); that for `Nn1c(SCc2ccccc2)nnc1C1CCCCC1`, -0.349% (inactive). Consider `Oc1ccc(N=Cc2sc3ccccc3c2Cl)cc1`, for which the Potency was 12.6 µM (active). `Cc1cc(=O)n2c3c(cccc13)CCC2`: the “activity change, negative = inhibition” value was -18.6% (inactive).

Turning to `CCOC(=O)N1CCN(C(c2cccnc2)c2ccc3cccnc3c2O)CC1` (stereo unspecified), the Potency was 14.1 µM (active). Consider `CCC/C(C)=N\Nc1nc2c(c(=O)n(C)c(=O)n2C)n1C`, for which the “activity change, negative = inhibition” value was -5.67% (inactive). Turning to `CNCC(O)c1ccc(O)c(O)c1` (stereo unspecified), the Potency is 20 µM (active) and 14.1 µM (active). Regarding `Cc1ccc(SCc2c(C(=O)N/N=C/C3CC=CCC3)nnn2-c2nonc2N)cc1` (stereo unspecified), the “activity change, negative = inhibition” value is 6.28% (inactive). On the same count and under the same terms, the result for `CCN(CC(=O)NCCc1ccccc1)S(=O)(=O)c1ccccc1` reads -0.682% (inactive); that for `Cc1noc(COc2ccccc2OCC(O)CNC(C)(C)C)n1` (stereo unspecified), -6.31% (inactive). In the case of `O=C(Nc1ccc2c(c1)OCCO2)c1cnccn1`, the Potency entry was “inactive”.

With `O=C1CC(N2CCN(c3ccc(F)cc3)CC2)C(=O)N1c1ccccc1` (stereo unspecified), the “activity change, negative = inhibition” value is -0.114% (inactive). Turning to `O=c1[nH]c(=S)[nH]c2[nH]c(=S)[nH]c12`, the Potency is 28.2 µM (active). Still for that read-out and setting: the result for `COc1cccc([C@@H]2Oc3ccc(Br)cc3C(=O)[C@H]2OC(=O)NCCc2ccc(OC)c(OC)c2)c1` reads 14.1 µM (active). As to `CCc1cc(CNC(=O)CC2C(=O)NCCN2Cc2ccccc2C(F)(F)F)on1` (stereo unspecified), the “activity change, negative = inhibition” value was -22.1% (inactive).

Turning to `Oc1[nH]c2ccc(Br)cc2c1N=Nc1nn[nH]n1`, the “activity change, negative = inhibition” value is -5.01% (inactive). Turning to `Cc1cc(C)c(NC(=O)CS(=O)CC(=O)Nc2cccnc2)c(C)c1` (stereo unspecified), the “activity change, negative = inhibition” value is -1.38% (inactive). Consider `Nc1ccccc1SC(C[N+](=O)[O-])c1ccccc1` (stereo unspecified), for which the Potency was 6.31 µM (active). Regarding `CCOc1cccc(/C=N/NC(=S)NCCN2CCOCC2)c1O`, the Potency was 35.5 µM (active).

`CCNc1nc(NCC)nc(N/N=C/c2ccc(O)c(OC)c2)n1`: the “activity change, negative = inhibition” value is -5.62% (inactive). The same measure, in the same setting: the result for `COc1ccc(NS(=O)(=O)c2ccc(O)c(C(=O)OCC(=O)NC3CCCCC3)c2)cc1` reads -4.29% (inactive); that for `COc1ccc(N=C(C)c2sc3ccccc3c2O)cc1`, -1.68% (inactive).

Take `Cc1nnc(SC(C(=O)c2ccccc2)c2ccccc2)[nH]c1=O` (stereo unspecified): the “activity change, negative = inhibition” value was -1.45% (inactive). Still for that read-out and setting: the result for `CCN(CC)S(=O)(=O)c1ccc(N2CCOCC2)c(NC(=O)C2COc3ccccc3O2)c1` (stereo unspecified) reads -5.42% (inactive); that for `Oc1cccc(C2c3[nH]c4ccccc4c3CCN2Cc2cnn(-c3ccccc3)c2)c1` (stereo unspecified), -19% (inactive).

Take `Cn1c(SCC(=O)Nc2ccc(Cl)cc2)nc(O)cc1=O`: the “activity change, negative = inhibition” value was 1.98% (inactive).
